Some test systems named below: SK-MEL-2 melanoma; EKVX NSCLC; SN12C renal; UO-31 renal; TK-10 renal; ACHN renal; CAKI-1 renal; A498 renal; CCRF-CEM leukemia; MOLT-4 leukemia; SR leukemia; RPMI-8226 leukemia; OVCAR-5 ovarian; OVCAR-4 ovarian; SK-OV-3 ovarian; IGROV1 ovarian; OVCAR-3 ovarian; HS 578T breast; NCI/ADR-RES ovarian.
Test in all cases: NCI-60 one-dose screen, 48 h (100 = growth as untreated, 0 = no growth, -100 = all killed)
Common to all, as to conditions: 10 µM unless noted

Structures are written as SMILES. About 83,000 compounds went through this panel and 20% of them were active in at least one assay; those are over-represented in the sample as a whole.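 Each cell line was grown in a 96-well plate and treated with one concentration of compound for 48 hours. Values below 10 were considered active.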 A number with no mark means an inactive call. Active and inactive are the calls of the source.

On to `c1ccc(-c2nc3sc(-c4ccccc4)cn3n2)cc1`, for which the growth in the experiment on SK-MEL-2 melanoma is 94.7%; in the experiment on EKVX NSCLC, 78.6%; in the experiment on SN12C renal, 79.5%; with UO-31 renal, 46.9%; in the experiment on TK-10 renal, 127%; in the experiment on ACHN renal, 85.5%. For the same molecule, the growth with CAKI-1 renal is 90.8%; in the experiment with A498 renal, 86%; in the experiment on CCRF-CEM leukemia, 86.8%; with MOLT-4 leukemia it was 88.6%; in the experiment with SR leukemia, 90.4%; in the experiment with RPMI-8226 leukemia it was 85.5%. Besides, the growth with OVCAR-5 ovarian was 122%; in the experiment on OVCAR-4 ovarian, 76.1%; with SK-OV-3 ovarian, 94.2%; with IGROV1 ovarian, 56.2%; in the experiment with OVCAR-3 ovarian, 83.5%; in the experiment on HS 578T breast it was 90.1%. Besides, the growth in the experiment on NCI/ADR-RES ovarian was 85.6%.

For `Cc1nc(NC(=O)COc2ccc(/C=C3\Cc4ccc(Cl)cc4C3=O)cc2)sc1C`, the growth with SK-MEL-2 melanoma is 97.4%; in the experiment with EKVX NSCLC it was 103%; with SN12C renal, 103%; in the experiment with UO-31 renal, -88.5% (active); in the experiment on TK-10 renal, 310%; in the experiment with ACHN renal, 93.7%. Besides, the growth in the experiment on CAKI-1 renal is 86.1%; in the experiment on A498 renal, 139%; in the experiment on CCRF-CEM leukemia, 100%; in the experiment with MOLT-4 leukemia it was 83.1%; with SR leukemia it was 93.2%; with RPMI-8226 leukemia, 103%. For the same molecule, the growth in the experiment with OVCAR-5 ovarian is 105%; in the experiment on OVCAR-4 ovarian, 113%; with SK-OV-3 ovarian, 114%; with IGROV1 ovarian, -69.8% (active); in the experiment with OVCAR-3 ovarian, 105%; with HS 578T breast it was 139%. The growth in the experiment with NCI/ADR-RES ovarian was 96.3%.

Take `CC(=O)N1N=C(c2ccc(Nc3nc(Nc4ccc(F)cc4)nc(Nc4ccc(Cl)cc4)n3)cc2)CC1c1ccc(Cl)cc1` (stereo unspecified): the growth in the experiment with SK-MEL-2 melanoma was 109%; in the experiment on EKVX NSCLC, 87.3%; in the experiment with SN12C renal, 107%; in the experiment with UO-31 renal, 56.8%; in the experiment on TK-10 renal it was 110%; with ACHN renal it was 83.1%. For the same molecule, the growth in the experiment with CAKI-1 renal was 83%; in the experiment with A498 renal, 88.9%; in the experiment on CCRF-CEM leukemia, 110%; with MOLT-4 leukemia it was 98.2%; in the experiment with SR leukemia it was 102%; in the experiment on RPMI-8226 leukemia, 82.7%. In addition, the growth was 95.1% in the experiment with OVCAR-5 ovarian; 94.2% in the experiment with OVCAR-4 ovarian; 97.2% in the experiment on SK-OV-3 ovarian; 66.1% in the experiment on IGROV1 ovarian; 123% in the experiment on OVCAR-3 ovarian; 95.8% with HS 578T breast. The growth with NCI/ADR-RES ovarian was 91.1%.

Regarding `[O-][n+]1c2ccccc2[n+]([O-])c2c3ccccc3[nH]c21`, the growth is 61.9% in the experiment on SK-MEL-2 melanoma; 30.8% in the experiment on EKVX NSCLC; 81.3% with SN12C renal; 70% in the experiment on UO-31 renal; 41% with TK-10 renal; 87.5% in the experiment with ACHN renal. For the same molecule, the growth was 48.1% in the experiment on CAKI-1 renal; -38.5% (active) with A498 renal; 82.3% in the experiment on CCRF-CEM leukemia; 98.8% in the experiment on MOLT-4 leukemia; 95.6% in the experiment on SR leukemia; 57.9% with RPMI-8226 leukemia. Moreover, the growth in the experiment on OVCAR-5 ovarian was 21%; in the experiment with OVCAR-4 ovarian, 34.4%; in the experiment on SK-OV-3 ovarian, 42.8%; in the experiment with IGROV1 ovarian, 13.8%; in the experiment with OVCAR-3 ovarian it was -20.6% (active); in the experiment on HS 578T breast, 96.3%. Besides, the growth in the experiment on NCI/ADR-RES ovarian was 65.4%.

Turning to `O=c1n(Cc2ccc3ccccc3c2)ccn1Cc1ccc2ccccc2c1`, the growth with SK-MEL-2 melanoma was 83%; with EKVX NSCLC it was 96.6%; in the experiment on SN12C renal, 91.2%; with UO-31 renal, 86.5%; in the experiment with TK-10 renal, 82.7%; with ACHN renal, 74.3%. In addition, the growth in the experiment with CAKI-1 renal is 90%; in the experiment with A498 renal, 105%; in the experiment with CCRF-CEM leukemia, 117%; in the experiment with MOLT-4 leukemia, 91.8%; in the experiment with SR leukemia, 97%; in the experiment with RPMI-8226 leukemia it was 104%. Moreover, the growth in the experiment with OVCAR-5 ovarian was 82.1%; in the experiment with OVCAR-4 ovarian it was 69.3%; in the experiment with SK-OV-3 ovarian, 90.5%; in the experiment with IGROV1 ovarian, 91.6%; with OVCAR-3 ovarian, 100%; in the experiment on HS 578T breast, 86.9%. Moreover, the growth in the experiment on NCI/ADR-RES ovarian is 86.8%.

Consider `c1ccc2cc(C[n+]3ccn(CCCCCCn4cc[n+](Cc5ccc6ccccc6c5)c4)c3)ccc2c1`, for which the growth in the experiment with SK-MEL-2 melanoma was 36%; in the experiment with EKVX NSCLC, 37.3%; with SN12C renal it was 34.9%; with UO-31 renal, 97.2%; in the experiment on TK-10 renal, 83.1%; in the experiment on ACHN renal, 72.5%. For the same molecule, the growth in the experiment with CAKI-1 renal was 95.4%; with A498 renal, 10%; in the experiment on CCRF-CEM leukemia, 84.2%; in the experiment with MOLT-4 leukemia, 74.9%; in the experiment with SR leukemia, 69%; in the experiment with RPMI-8226 leukemia it was 65.5%. Besides, the growth was 60.4% in the experiment with OVCAR-5 ovarian; 40.8% in the experiment on OVCAR-4 ovarian; 55.6% in the experiment with SK-OV-3 ovarian; 58.1% with IGROV1 ovarian; 62.4% in the experiment on OVCAR-3 ovarian; 68.5% with HS 578T breast.

In the case of `Cc1ccc(S(=O)(=O)N/N=C/C2(c3ccccc3)CC2)cc1`, the growth in the experiment on SK-MEL-2 melanoma is 126%; with EKVX NSCLC it was 99%; in the experiment on SN12C renal, 98.7%; with UO-31 renal, 93.2%; in the experiment on TK-10 renal, 120%; with ACHN renal, 109%. The growth was 92.6% in the experiment on CAKI-1 renal; 86.6% with A498 renal; 88.5% in the experiment on CCRF-CEM leukemia; 90.5% in the experiment with MOLT-4 leukemia; 101% in the experiment on SR leukemia; 96.9% in the experiment with RPMI-8226 leukemia. Further, the growth in the experiment on OVCAR-5 ovarian was 109%; with OVCAR-4 ovarian it was 98.8%; in the experiment on SK-OV-3 ovarian it was 110%; with IGROV1 ovarian, 116%; with OVCAR-3 ovarian, 111%; in the experiment on HS 578T breast, 102%. Also, the growth in the experiment with NCI/ADR-RES ovarian is 107%.

Consider `Cc1ccc(S(=O)(=O)Oc2ccc(NC(=O)c3ccc(Cl)cc3)cc2)cc1`, for which the growth with SK-MEL-2 melanoma is 99.8%; with EKVX NSCLC it was 91.3%; in the experiment on SN12C renal, 96.1%; in the experiment with UO-31 renal, 91.6%; in the experiment on TK-10 renal, 92.5%; with ACHN renal it was 102%. The growth with CAKI-1 renal is 100%; with A498 renal, 93.9%; in the experiment on CCRF-CEM leukemia, 104%; with MOLT-4 leukemia it was 104%; in the experiment on SR leukemia, 93.6%; in the experiment with RPMI-8226 leukemia it was 97.6%. Besides, the growth in the experiment on OVCAR-5 ovarian is 107%; in the experiment on OVCAR-4 ovarian it was 96.5%; in the experiment on SK-OV-3 ovarian it was 98.5%; with IGROV1 ovarian, 97.8%; in the experiment with OVCAR-3 ovarian, 103%; in the experiment on HS 578T breast, 107%. In addition, in the experiment with NCI/ADR-RES ovarian, the growth is 99.4%.

Values taken from PubChem BioAssay (NCI).
